± gives the standard deviation.
Key:
[1] = tested on: MILI (PIWIL2) piRISC loaded with L1MC piRNA (26 nt); experiment: pre-steady-state target cleavage rate (min^-1); guide: L1MC piRNA 5'p-UAACUAAAUACUAUGCAAGCUGUAGG; higher = faster piRNA-guided slicing of the target;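 further: 1 nM active piRISC with 0.1 nM target library at 33 °C single turnover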
Outline: (§1)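 A burst-and-steady-state fit was used to obtain the pre-steady-state cleavage rate. The input data were sequencing reads of uncleaved targets, normalised to depth and to weakly complementary targets, from a […] transcribed, DNA-blocked target RNA library mixed with 1 nM active affinity-purified piRISC holding one synthetic guide, with or without 500 nM GTSF1 partner protein, in HEPES–potassium acetate buffer at 33 °C for 0–8 or 0–960 min. Three trials were pooled and k3 was capped at 0.0001 min^-1.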

[2] = tested on: EfPiwi piRISC loaded with L1MC piRNA (26 nt); experiment: pre-steady-state target cleavage rate (min^-1); auxiliary factor: 500 nM Ephydatia muelleri Gtsf1; guide: L1MC piRNA 5'p-UAACUAAAUACUAUGCAAGCUGUAGG; MIWI and MILI are mouse PIWI proteins and EfPiwi is from a freshwater sponge; tags in brackets are library labels; higher = faster piRNA-guided slicing of the target
Outline: as §1

[3] = auxiliary factor: 500 nM mouse GTSF1
[4] = auxiliary factor: none (no GTSF1)

Sequence | pre-steady-state target cleavage rate [1, 3] | pre-steady-state target cleavage rate [1, 4] | pre-steady-state target cleavage rate [2]
UCCUCCUUCAGCUUGCAUAGUAUUAAGUUA | 0.155 ± 0.022 | 0.00246 ± 0.0023 | 0.00716 ± 0.0031
UCCUGGAUGUCGAUGUAUAGUAUUUAGUUA | 0.0919 ± 0.011 | 0.0069 ± 0.002 | 0.00398 ± 0.003
UCCUGGAUGAGUUGCAUAGUAUUUAGUUA | 0.108 ± 0.013 | 0.00501 ± 0.0019 | 0.00429 ± 0.002
UCCUGGAUCUGCUUGCAAAGUAUUUAGUUA | 0.0598 ± 0.013 | 0.0085 ± 0.0023 | 0.0405 ± 0.011
UCCUGGAUCAGCGUGCAUAGUAUUUAGUUA | 0.225 ± 0.015 | 0.00697 ± 0.0035 | 0.0619 ± 0.012
UCCUGGAACACUUGCAUAGUAUUUAGUUA | 0.194 ± 0.017 | 0.00651 ± 0.0021 | 0.0107 ± 0.0034
UCCUGGAUGUGCAUUGCAUAGUAUUUAGUUA | 0.182 ± 0.023 | 0.0119 ± 0.0039 | 0.0129 ± 0.0042
UCCUGGAUGAGCUUGCAUAGUAUUUAGUUC [g2:g21:cont:t1C] | 0.166 ± 0.014 | 0.00562 ± 0.0029 | 0.039 ± 0.01
UCCUCGUACAGCUUGCAUAGUAUUUUGUUA | 0.143 ± 0.016 | 0.00289 ± 0.0028 | 0.007 ± 0.0031
UCCUGGAACAGCUUGCGUAGUAUUUAGUUA | 0.277 ± 0.016 | 0.00716 ± 0.0018 | 0.00807 ± 0.0034
UCCUCCUACAGCUUGCAUAGUAUAUAGUUA | 0.242 ± 0.026 | 0.00534 ± 0.0019 | 0.00814 ± 0.0038
UCCUGCUACAGCUUGCAUAGUAUUUGAGUUA | 0.135 ± 0.02 | 0.00331 ± 0.0024 | 0.0068 ± 0.0022
UCCUGGUACAGAUUGCAUAGUAUUUAGUUA | 0.257 ± 0.028 | 0.0104 ± 0.0044 | 0.0131 ± 0.0038
UCCUGGUACUGCUUGCAUUGUAUUUAGUUA | 0.0791 ± 0.015 | 0.00624 ± 0.0037 | 0.00516 ± 0.0027
UCCUGGAUCAGCUUGCAUAGUAUUUCGUUA | 0.147 ± 0.034 | 0.00354 ± 0.0024 | 0.00263 ± 0.002
UCCUGGAACAGCUUGCAUAGUAUUUAAGUUA | 0.195 ± 0.029 | 0.00781 ± 0.0028 | 0.0138 ± 0.0052
UCCUGGAUGAGCUUGCAUAGUAUUUAGGUUA | 0.195 ± 0.028 | 0.0044 ± 0.0031 | 0.0031 ± 0.002
UCCUGCUACACCUUGCAAAGUAUUUAGUUA | 0.106 ± 0.0086 | 0.00675 ± 0.0025 | 0.00571 ± 0.0021
UCCUGCUACAGCUUGCAUUGUAUUUAGUAA | 0.176 ± 0.018 | 0.00356 ± 0.002 | 0.00316 ± 0.0014
UCCUGCUAGAGCUUGCAUAGUAUAUAGUUA | 0.176 ± 0.02 | 0.00268 ± 0.0026 | 0.00471 ± 0.0017
UCCUGGUACAGCUUGCGUAGUAUUUAGUUA | 0.219 ± 0.021 | 0.014 ± 0.004 | 0.0273 ± 0.0095
UCCUGCUACAGGUUGCAUAGUAUUAAGUUA | 0.208 ± 0.034 | 0.00616 ± 0.0022 | 0.00526 ± 0.0024
UCCUGGAACACCUUGCAUAGUAAUUAGUUA | 0.191 ± 0.031 | 0.00362 ± 0.0024 | 0.00283 ± 0.0022
UCCUCCUACAGCUUGCAUAGUAAUUAGUUA | 0.275 ± 0.022 | 0.00666 ± 0.0023 | 0.0117 ± 0.0045
UCCUCCUACACCUUGCAUAGUAAUUAGUUA | 0.196 ± 0.031 | 0.00304 ± 0.0027 | 0.0071 ± 0.0031
UCCUGGAUGUCCUUGCAUAGUAUUUUAGUUA | 0.107 ± 0.017 | 0.0134 ± 0.0036 | 0.00287 ± 0.0028

Sequence | pre-steady-state target cleavage rate [1, 3] | pre-steady-state target cleavage rate [1, 4] | pre-steady-state target cleavage rate [2]
UCCUGCUACAGCAUGCUUAGUAUUUAGUUA | 0.255 ± 0.017 | 0.00606 ± 0.0028 | 0.0122 ± 0.0038
UCCUGGAUGAGCUAGCAUAGUUUUUAGUUA | 0.0185 ± 0.0066 | 0.00507 ± 0.0028 | 0.00278 ± 0.0027
UCCUGCUUCUGCUUGCAUAGUAUUUAGUUA | 0.199 ± 0.016 | 0.00864 ± 0.0018 | 0.0112 ± 0.0038
UCCUGGAUGAGCUUGGAUAGUAAUUAGUUA | 0.1 ± 0.02 | 0.00311 ± 0.0026 | 0.00302 ± 0.0021
UCCUCCUACAGGUUGCAUAGUAUUUAGUUA | 0.264 ± 0.013 | 0.00924 ± 0.0019 | 0.0556 ± 0.013
UCCUGGUACAGCUUGCAUAGUAUUUAGUGUA | 0.143 ± 0.021 | 0.00896 ± 0.0033 | 0.00435 ± 0.0027
UCCUGGAUGUCGUGCAUAGUAUUUAGUUA | 0.115 ± 0.014 | 0.00386 ± 0.0022 | 0.00802 ± 0.003
UCCUCCUACAGGUUGCAUUGUAUUUAGUUA | 0.152 ± 0.012 | 0.00725 ± 0.0019 | 0.0124 ± 0.0028
UCCUGGUACAGCUUGGAUAGUAUAUAGUUA | 0.316 ± 0.065 | 0.0066 ± 0.0032 | 0.00702 ± 0.0025
UCCUGGUAGAGCUUGCAAAGUAUUUAGUUA | 0.109 ± 0.0077 | 0.00935 ± 0.0029 | 0.0322 ± 0.0099
UCCUGGUUACAGCUUGCAUAGUAUUUAGUUA | 0.256 ± 0.025 | 0.03 ± 0.0078 | 0.0881 ± 0.021
UCCUGCUUCACCUUGCAUAGUAUUUAGUUA | 0.228 ± 0.027 | 0.00696 ± 0.0025 | 0.0076 ± 0.0034
UCCUCCUACUGCUUGCAUAGUAUAUAGUUA | 0.179 ± 0.021 | 0.00372 ± 0.0022 | 0.0123 ± 0.0054
UCCUCCUACAGCUUGCAUAAUAUUUAGUUA | 0.292 ± 0.026 | 0.00352 ± 0.0022 | 0.00664 ± 0.0024
UCCUCCUUCAGCUUGCAUAGUAUAUAGUUA | 0.216 ± 0.022 | 0.00364 ± 0.0025 | 0.0124 ± 0.0058
UCCUGGAUCAGCUUGCAUAGUAUUUUGUUA | 0.144 ± 0.019 | 0.00819 ± 0.0028 | 0.0125 ± 0.0042
UCCUGGAUGUGCUUGCAUAGUGUUUAGUUA | 0.0653 ± 0.013 | 0.00396 ± 0.0032 | 0.0123 ± 0.0051
UCCUGGAUCACCUUGGAUAGUAUUUAGUUA | 0.173 ± 0.02 | 0.00563 ± 0.0021 | 0.00371 ± 0.0037
UCCUGCAACAGCUUGGAUAGUAUUUAGUUA | 0.251 ± 0.011 | 0.00806 ± 0.0021 | 0.0256 ± 0.0066
UCCUGCUACAGCUUGCAUAGUAAUUUAGUUA | 0.233 ± 0.023 | 0.00525 ± 0.0024 | 0.00515 ± 0.0024
UCCUGCUACAGGUUGCAUACUAUUUAGUUA | 0.0385 ± 0.0068 | 0.00412 ± 0.002 | 0.00621 ± 0.0019
UCCUGGAUCAGCUCGCAUAGUAUUUAGUUA | 0.284 ± 0.019 | 0.00608 ± 0.0029 | 0.0549 ± 0.013
UCCUCCUACAGGCUUGCAUAGUAUUUAGUUA | 0.268 ± 0.019 | 0.00802 ± 0.0025 | 0.0234 ± 0.0078
UCCUGCUACUGCUUGGAUAGUAUUUAGUUA | 0.221 ± 0.016 | 0.00763 ± 0.0018 | 0.0111 ± 0.0029
UCCUGGAACAGCUUGCAUAGUACUUUAGUUA | 0.168 ± 0.015 | 0.00486 ± 0.0022 | 0.00922 ± 0.0033

Reference: the supplement of paper PMC10338343
